Activity calls are given as the source filed them.
How the values were obtained:
[1] = E. coli DRC41 culture turbidity changes, primary screen, E. coli filamentation inducer project, strain DRC41, OD650, 48 h (AID 1152);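 note: E. coli MC1000 strain DRC41 lacking acrAB efflux pump and sulA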; details: E. coli DRC41 (acrAB sulA), higher = more signal, called active from +8 up or from −8 down
[2] = small-molecule binders of probe aLefty1, primary screen, biochemical, small-molecule microarray, 635/667 nm fluorescence (AID 1153); details: higher = more signal;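 note: score merges spot fluorescence with signal-to-noise ratio from the scanned slide images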
[3] = PSAC antagonists in infected red cells, primary screen, cell-based, P. falciparum Indochina, OD700, 1 h (AID 1154); details: P. falciparum Indochina infected RBC osmotic lysis, higher = more signal, called active from +8 up or from −8 down
[4] = PSAC antagonists in infected red cells, primary screen, cell-based, P. falciparum Indochina, OD700, 2 h (AID 1155);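 note: lysis reports solute entry through the parasite surface anion channel PSAC; channel blockers reduce lysis of infected cells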; details: P. falciparum Indochina infected erythrocytes, osmotic lysis OD700; higher = more signal, called active from +8 up or from −8 down
[5] = osmotic lysis modulators in infected erythrocytes, primary screen, PSAC antagonist project, cell-based, P. falciparum Indochina, OD700, 3 h (AID 1156); details: higher = more signal, called active from +8 up or from −8 down
[6] = PSAC antagonists in infected red cells, primary screen, cell-based, P. falciparum Indochina, OD700, 18 h (AID 1157); details: P. falciparum Indochina infected erythrocytes, osmotic lysis OD700, 18 h; higher = more signal, called active from +8 up or from −8 down
[7] = modulators of S6 phosphorylation in cells, primary screen, cell-based, A549, cytoblot, luminescence, serum-stimulated (AID 1158); details: A549 phospho-S6 cytoblot, 5 h, higher = more signal;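 note: serum-stimulated A549 lung adenocarcinoma cells; signal is phosphorylated S6 detected by cytoblot immunostaining with HRP secondary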
[8] = target: NADPH oxidase 2 (Homo sapiens) (UniProt P04839); experiment: NOX2-dependent H2O2 signal modulators, primary screen, NOX inhibitor project, cell-based, HEK293-NOX2, PMA-stimulated, Amplex Red fluorescence (AID 1159); details: 45 min, higher = more signal, called active from +8 up or from −8 down; note: test concentration not given here
Chain of NADPH oxidase 2 (Homo sapiens) (P04839 whole entry, looked up): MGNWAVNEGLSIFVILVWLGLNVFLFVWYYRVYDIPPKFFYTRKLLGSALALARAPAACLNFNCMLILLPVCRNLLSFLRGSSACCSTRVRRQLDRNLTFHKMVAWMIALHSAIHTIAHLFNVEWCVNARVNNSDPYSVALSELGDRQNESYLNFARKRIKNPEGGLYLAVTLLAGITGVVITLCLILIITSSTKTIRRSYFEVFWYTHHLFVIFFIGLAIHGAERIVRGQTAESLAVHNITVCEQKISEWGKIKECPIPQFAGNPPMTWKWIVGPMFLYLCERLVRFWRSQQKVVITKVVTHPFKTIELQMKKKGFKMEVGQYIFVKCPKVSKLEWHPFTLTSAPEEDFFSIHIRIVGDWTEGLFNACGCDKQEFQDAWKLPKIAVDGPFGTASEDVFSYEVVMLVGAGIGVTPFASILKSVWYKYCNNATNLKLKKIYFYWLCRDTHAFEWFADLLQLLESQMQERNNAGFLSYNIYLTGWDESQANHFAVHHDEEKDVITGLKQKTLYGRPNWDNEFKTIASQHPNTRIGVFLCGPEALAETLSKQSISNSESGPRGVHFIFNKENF

[9] = target: NADPH oxidase 4 (Homo sapiens) (UniProt Q9NPH5); experiment: NOX4-dependent H2O2 signal modulators, primary screen, NOX inhibitor project, cell-based, HEK293-NOX4, tetracycline-induced, Amplex Red fluorescence (AID 1160); details: 45 min, higher = more signal, called active from +8 up or from −8 down
Chain of NADPH oxidase 4 (Homo sapiens) (Q9NPH5 whole entry, looked up): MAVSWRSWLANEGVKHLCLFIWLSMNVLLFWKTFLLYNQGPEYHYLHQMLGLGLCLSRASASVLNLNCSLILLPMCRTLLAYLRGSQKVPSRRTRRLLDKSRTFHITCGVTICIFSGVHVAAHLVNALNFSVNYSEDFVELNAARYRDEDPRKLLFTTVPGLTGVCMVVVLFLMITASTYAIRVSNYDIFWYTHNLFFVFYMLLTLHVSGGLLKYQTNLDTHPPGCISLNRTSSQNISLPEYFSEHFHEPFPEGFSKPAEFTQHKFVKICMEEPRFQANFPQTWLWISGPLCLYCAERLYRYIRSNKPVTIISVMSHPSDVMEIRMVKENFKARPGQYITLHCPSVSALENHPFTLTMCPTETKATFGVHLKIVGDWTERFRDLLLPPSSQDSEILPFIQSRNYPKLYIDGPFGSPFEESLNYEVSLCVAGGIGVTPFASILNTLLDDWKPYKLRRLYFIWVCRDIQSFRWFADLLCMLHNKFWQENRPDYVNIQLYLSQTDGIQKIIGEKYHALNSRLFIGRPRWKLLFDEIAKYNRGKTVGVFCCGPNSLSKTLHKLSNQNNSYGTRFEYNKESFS

[10] = target: NADPH oxidase 5 (Homo sapiens) (UniProt Q96PH1); experiment: NOX5-dependent H2O2 signal modulators, primary screen, NOX inhibitor project, cell-based, HEK293-NOX5, Amplex Red fluorescence (AID 1161); details: HEK293-NOX5, ionomycin, 45 min, higher = more signal
Chain of NADPH oxidase 5 (Homo sapiens) (Q96PH1 whole entry, looked up): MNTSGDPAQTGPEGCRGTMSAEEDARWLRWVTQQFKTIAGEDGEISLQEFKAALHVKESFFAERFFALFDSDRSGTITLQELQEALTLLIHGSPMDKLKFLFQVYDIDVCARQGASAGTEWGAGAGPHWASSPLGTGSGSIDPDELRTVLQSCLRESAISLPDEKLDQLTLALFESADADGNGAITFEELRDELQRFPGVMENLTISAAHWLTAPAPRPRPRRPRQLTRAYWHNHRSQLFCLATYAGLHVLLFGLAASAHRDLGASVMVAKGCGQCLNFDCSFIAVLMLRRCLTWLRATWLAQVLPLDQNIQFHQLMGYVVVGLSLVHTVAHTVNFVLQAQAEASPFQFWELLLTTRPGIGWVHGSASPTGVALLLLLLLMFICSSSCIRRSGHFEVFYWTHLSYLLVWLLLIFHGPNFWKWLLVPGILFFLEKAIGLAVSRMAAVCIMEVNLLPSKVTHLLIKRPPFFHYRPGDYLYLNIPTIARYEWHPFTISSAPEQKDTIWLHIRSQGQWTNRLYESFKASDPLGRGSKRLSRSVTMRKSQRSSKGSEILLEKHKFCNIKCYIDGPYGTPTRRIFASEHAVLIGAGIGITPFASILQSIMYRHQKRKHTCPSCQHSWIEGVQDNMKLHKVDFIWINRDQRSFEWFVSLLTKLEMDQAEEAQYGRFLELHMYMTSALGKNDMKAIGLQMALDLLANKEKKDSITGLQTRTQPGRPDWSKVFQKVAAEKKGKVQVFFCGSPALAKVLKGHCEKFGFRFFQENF

| SMILES | z-score [1] | composite z-score [2] | z-score [3] | z-score [4] | z-score [5] | z-score [6] | z-score [7] | z-score [8] | z-score [9] | z-score [10] |
| --- | --- | --- | --- | --- | --- | --- | --- | --- | --- | --- |
| C=C[C@H](C)[C@H](O)c1ccc(OCCO)cc1 | 1.05 (inactive) | -0.553 | 1.09 (inactive) | 0.521 (inactive) | 1.62 (inactive) | 0.402 (inactive) | 0.156 | 0.218 (inactive) | -0.187 (inactive) | -0.112 |
| [N-]=[N+]=Nc1ccccc1[C@@H]1OC(c2ccc(OCCCO)cc2)=N[C@]1(CCS(=O)(=O)c1ccccc1)C(=O)O | 0.604 (inactive) | 0.568 | 28.8 (active) | 24.4 (active) | 0.971 (inactive) | 4.63 (inactive) | -0.067 | -2.5 (inactive) | -0.0168 (inactive) | 0.778 |
| C=CCN1Cc2ccccc2C[C@]2(N=C(c3ccc(OCCCO)cc3)O[C@@H]2c2ccccc2)C1=O | 1.35 (inactive) | 0.32 | 24.3 (active) | 12.6 (active) | -0.0845 (inactive) | 1.93 (inactive) | 1.95 | -2.9 (inactive) | 0.272 (inactive) | -2.7 |
| COc1ccc([Si](C)(C)[C@H]2[C@H](CCO)O[C@@]3(C(=O)N(Cc4ccccc4)c4ccc(N5C(=O)COc6ccccc65)cc43)[C@@H]2C)cc1 | 0.592 (inactive) | 0.167 | 5.33 (inactive) | 2.16 (inactive) | 1.3 (inactive) | 1.65 (inactive) | 2.08 | -1.74 (inactive) | 1.53 (inactive) | 0.595 |
| COc1ccc([Si](C)(C)[C@@H]2[C@@H](CCO)O[C@]3(C(=O)N(Cc4ccccc4)c4ccc(N(C=O)c5ccccc5)cc43)[C@H]2C)cc1 | 0.601 (inactive) | 0.0355 | 2.8 (inactive) | 2.37 (inactive) | 1.09 (inactive) | 1.87 (inactive) | 0.418 | 0.337 (inactive) | 1.06 (inactive) | 2.49 |
| CN1C(=O)C2C(C1=O)C1C=C(c3ccc(CO)cc3)C2C(C2CC2)N1Cc1sc2ccccc2c1Cl (stereo not given) | 0.743 (inactive) | 0.146 | 20.7 (active) | 5.75 (inactive) | 0.713 (inactive) | 1.82 (inactive) | 0.0504 | -3.97 (inactive) | -0.852 (inactive) | -3.7 |
| [N-]=[N+]=NCc1ccccc1C[C@]1(C(=O)NCCN2CCOCC2)N=C(c2ccc(OCCCO)cc2)O[C@H]1c1ccccc1CN=[N+]=[N-] | 1.26 (inactive) | 0.453 | 20.7 (active) | 3.07 (inactive) | 0.58 (inactive) | 0.669 (inactive) | 2.75 | -4.56 (inactive) | -2.27 (inactive) | -1.27 |
| CCCCCCC#C[Si](O[C@H](c1ccccc1)c1cn([C@H](C)c2ccccc2)nn1)(C(C)C)C(C)C | 2.21 (inactive) | -0.234 | 1.18 (inactive) | -0.0458 (inactive) | -0.0391 (inactive) | -0.0352 (inactive) | 0.138 | 0.054 (inactive) | -0.749 (inactive) | 0.268 |
| COC(=O)c1c2oc(c1C(=O)OC)C(=O)N[C@H](Cc1ccccc1)Cn1nncc1C1(CCCCC1)NC(=O)N[C@H](CO)CC2 | 1.74 (inactive) | -0.237 | 5.12 (inactive) | 1.58 (inactive) | 0.52 (inactive) | 0.628 (inactive) | 0.14 | -2.86 (inactive) | -2.14 (inactive) | -3.47 |
| COc1ccc(C(O)C2C=CC3C(=O)N(c4ccccc4)C(=O)C3N2Nc2ccccc2)c2ccccc12 (stereo not given) | -0.831 (inactive) | 0.318 | 6.65 (inactive) | 1.75 (inactive) | 0.303 (inactive) | 1.34 (inactive) | -0.654 | -1.48 (inactive) | -3.15 (inactive) | -2.57 |
| O=C1OCC=C[C@H]2OC34C=CCN(c5ccc6ccccc6c5)C(=O)[C@H]3N(CCO)C(=O)[C@@H]4[C@@H]12 (stereo not given in full) | -0.773 (inactive) | 0.235 | 1.33 (inactive) | 0.796 (inactive) | 0.547 (inactive) | 0.552 (inactive) | -0.572 | 1.53 (inactive) | 1.05 (inactive) | 1.46 |
| C=CCOC(=O)[C@@H]1[C@H]2C(=O)O[C@H](c3ccccc3)[C@H](c3ccccc3)N2[C@H](c2ccc(OCCOC(=O)[C@H]3C[C@H]4C(=O)N[C@@H](Cc5ccccc5)C(=O)N4[C@H]3c3ccc(O)cc3)cc2)[C@@]12C(=O)Nc1ccc(I)cc12 | -1.78 (inactive) | -0.539 | 6.54 (inactive) | 5.05 (inactive) | -2.73 (inactive) | 2.58 (inactive) | -1.77 | 3.07 (inactive) | 0.471 (inactive) | 3.69 |
| COCCCNC(=O)[C@@]1(C)c2ccccc2C(=O)N(Cc2ccccc2)[C@H]1c1ccc(CO)cc1 | -0.0509 (inactive) | 0.114 | 2.68 (inactive) | 0.179 (inactive) | 2.67 (inactive) | -0.487 (inactive) | 2.82 | -1.63 (inactive) | -2.44 (inactive) | -2.66 |
